This note sets out measurements from ChEMBL document CHEMBL4513216, “Probing the Open Global Health Chemical Diversity Library for Multistage-Active Starting Points for Next-Generation Antimalarials” (ACS Infect Dis, 2020).

Among all 65,000 compounds or so, about 2,100 (3.2%) showed an effect of 50% or more. The median lay at about -52%. Many of the other results were omitted from the sample, so strong results are more common in it than they were.

The subject of the assay is Plasmodium falciparum. The experiment in a line: Screen against P. falciparum Asexual Blood Stage (ABS), at 5uM. The assay is classed as functional, Dd2. Conditions: tested at 5 uM.
Turning to `COC(=O)c1sc2cccc(F)c2c1CNC(=O)C1CCOC1` (centres undefined), the INHIBITION is given as -5.44%. In the case of `OC(CNCCn1cccn1)c1ccc(Br)cc1` (centres undefined) it was -6.84%.

In the case of `O=C(O)Cn1nc(C2CC2)c2c(-c3ccc(F)cc3)ccnc21`, the INHIBITION was -143%.

On to `Cc1cc(C)cc(CNC(C)c2c(C)nn(C)c2C)c1` (centres undefined), for which the INHIBITION was 49.4%.

On to `COc1ccc(-c2n[nH]c(C)c2CC(=O)NCC2CCOCC2)cc1`, for which the INHIBITION is recorded as 6.29%. In the case of `CC(O)CNCc1ccccc1C(F)(F)F` (centres undefined) it was -46.2%; in that of `CCS(=O)(=O)NC(CCSC)C(=O)Nc1cc(F)ccc1C` (centres undefined), -26.6%. With `Cn1nc(CN2CCC(c3ccncc3)CC2)c2c(Cl)cccc21`, the INHIBITION was -14.6%. Under `CCN1CCCC(O)(CN(C)Cc2ccccc2F)C1` (centres undefined) stands 57.5%; under `CCOc1ncccc1CNCc1c(C(C)C)nn(C)c1N(C)C`, -7.19%; under `Cc1c(CN2CCCC2(C)C(=O)N2CCOCC2)cnn1C` (centres undefined), -23.9%. In the case of `Cc1cc(C2CCCN(CCc3ccc4c(c3)CCO4)C2)n[nH]1` (centres undefined) it was -25.4%; in that of `COc1ccc(C[C@H]2CN(C3CCOCC3)CC[C@@H]2OCC2CC2)cc1`, 60.9%; in that of `CC(C)[C@H]1CN(C2Cc3ccccc3C2)C[C@@H]1NS(=O)(=O)N(C)C`, 61.6%. Under `Cc1cc(C)cc(CNc2ccc(C(=O)NC(C)CO)cc2)c1` (centres undefined) stands -96.7%; under `Cc1ccc(N2C[C@@H]3CN(C(=O)c4ccccc4)CCO[C@@H]3C2)nn1`, -12.5%. Turning to `CC(C)(C)CC(=O)NC(C)(C(N)=O)c1cccc(Cl)c1` (centres undefined), the INHIBITION is -54.6%. `COC(=O)c1ccccc1C(=O)N(CCN(C)C)Cc1sccc1C`: the INHIBITION came to 18.3%. `COC(=O)c1cccc(C(=O)N(CCC#N)CC(C)(C)C)c1`: the INHIBITION is on record as -61.6%. In the case of `Cc1nc(N)ncc1C(=O)N1CCCC(CCc2ccc(F)cc2)C1` (centres undefined), the INHIBITION is reported as 38%.

Take `Cc1ccccc1NC(=O)CCNC(=O)c1ccoc1`: the INHIBITION is on record as -37.5%.

Turning to `O=C(Nc1ccccc1Cn1cccn1)N1CCCC(N2CCCC2)C1` (centres undefined), the INHIBITION is -31.7%. Consider `CCOCCN1CCN(Cc2nc(CC(C)C)no2)CC1`, for which the INHIBITION was 18.6%.

Turning to `Cc1ccc(CN(C)C(=O)CNC(C)(C)c2noc(C(C)(C)C)n2)o1`, the INHIBITION is reported as -62.5%. Under `Cn1cc(CN(Cc2ccccn2)Cc2ccccc2Cl)cn1` stands -31.1%; under `CCCn1ncc(CN(CCN(C)C)Cc2ccsc2)c1C`, 54.5%. Under `O=C(c1cscn1)N1CCc2c(COCC3CC3)cncc2C1` stands -54.8%; under `CC(=O)N1CCC(NC(=O)N(C)Cc2c(C)noc2C)CC1`, 51.4%.

`CC(=O)N1CCC(c2nc3ccc(-c4cccc(F)c4)cn3n2)CC1`: the INHIBITION is -83.5%. In the case of `c1cc(-c2c[nH]nc2C2CCCCC2)nc(N2CCCCCC2)n1` it was 1.32%; in that of `Cc1nnc2n1CCN(CCS(=O)(=O)c1ccc(Cl)cc1)C2`, -194%.

On to `Cc1ccc2c(c1)CCC2NCc1c(C)nn(C)c1N1CCOCC1` (centres undefined), for which the INHIBITION was found to be 64.2%. On to `CN(C)CC(=O)N1C[C@@H]2CC[C@H](Oc3ccccc3Cl)[C@@H]2C1`, for which the INHIBITION worked out at 63.7%. Under `COc1ccc(CCNC(=O)C(C)Nc2ccc(C)c(C)c2)cc1` (centres undefined) stands -52%.

For `COc1ccccc1S(=O)(=O)N1CC(N(C)C)Cc2ccccc21` (centres undefined), the INHIBITION was 64.1%. `CS(=O)(=O)N1Cc2cnn(CC3CC3)c2C(COCC2CC2)C1` (centres undefined): the INHIBITION was -13.5%. In the case of `CNC(=O)c1cn[nH]c1C1(C)CCCN(Cc2ccccn2)C1` (centres undefined) it was 61.9%; in that of `COc1ccc(-n2cnnc2SCC(=O)NC(C)C)cn1`, -44.5%; in that of `O=C(NC1CC1)N1CCc2ccc(=O)n(CCN3CCCC3)c2CC1`, -113%. Under `Cc1[nH]c2ccc(C#N)cc2c1CCNc1ncnc2c1CCNCC2` stands -19.3%; under `Fc1cccnc1Oc1cc(F)c(CN2CCCC2)c(Cl)c1`, -49.5%; under `Cc1ccc(-n2ncc(C(=O)NC3CCCCC3)c2N)cc1`, -125%. In the case of `CCc1nc(CC(=O)N2CCn3c(CC)nnc3C2)cs1` it was 52%; in that of `CN(Cc1ccccc1)c1ncccc1CNC1CCSCC1`, 26.2%.

`CCS(=O)(=O)NCCNCc1ccc(Cl)c2cccnc12`: the INHIBITION stood at 61.5%. On to `CN(C)c1ccc(-c2cc(C(=O)O)cc(S(=O)(=O)NC3CC3)c2)cc1`, for which the INHIBITION is listed as 57.2%.

For the molecule `CCN(CC)S(=O)(=O)N(Cc1ccccn1)Cc1ccccc1C`, the INHIBITION is -6.79%. Turning to `Cc1cc(C)n(CC2CN(CCOc3ccc(C#N)cc3)CCO2)n1` (centres undefined), the INHIBITION was found to be -114%.

On to `CN(Cc1ccccc1)CC1CC2(CO1)CN(Cc1cnn(C)c1)C2` (centres undefined), for which the INHIBITION is reported as 52.1%.

Consider `Cn1cc(CN2CCC3(CC2)CCN(Cc2ccccn2)CC3)cn1`, for which the INHIBITION is on record as -19.8%. In the case of `Cc1nc2ccccc2nc1CN1CCCC1c1c(C)nn(C)c1C` (centres undefined) it was 58.1%; in that of `CC1(C)[C@@H]2CC=C(CN3CCCn4nc(C(=O)O)cc4C3)[C@H]1C2`, -37.3%; in that of `Fc1ccccc1CN1CCCC(NC2CCOCC2)C1` (centres undefined), -11.9%. In the case of `CC1CCC(n2cc3nc(N)[nH]cc-3c2=O)CC1` (centres undefined) it was -68.9%. Under `Cc1cnc(N2CCn3c(CN4CCOCC4)nnc3C2)nc1` stands -56.3%; under `Cc1cnn(CCNCc2csc(-c3ccc(C)o3)n2)c1`, -32.6%; under `Cc1cnc(C)c(Oc2ccc(Cl)c(CN3CCCC3)c2Cl)n1`, -31.4%. With `COc1ccc2c(c1)C(=O)NC1(CC2)CCN(Cc2ccc(F)cc2)C1` (centres undefined), the INHIBITION was determined as 66.7%. In the case of `c1nn(C2CCCCC2)cc1-c1cncn1CCCN1CCCCC1` it was 62.1%; in that of `C/C=C(\C)CN1C[C@H](NC(=O)CCOC)[C@@H](c2ccc(C)o2)C1`, -33.1%. For the molecule `COCC(=O)NCc1cnc(C)nc1-c1cn(C)c2ccc(OC)cc12`, the INHIBITION is recorded as -88.7%. On to `CSCC(C)N(C)C(=O)c1nn(-c2ccc(F)cc2C)cc1O` (centres undefined), for which the INHIBITION is reported as -118%.

With `c1ncn(CC2CCCN(Cc3cn4ccsc4n3)C2)n1` (centres undefined), the INHIBITION is -48.4%. `Cc1nccn1-c1cccc(C2CCCN(C3CCCCC3)C2)n1` (centres undefined): the INHIBITION is given as 44.3%. As to `NS(=O)(=O)c1ccc(NCc2ccccc2F)cc1C(F)(F)F`, the INHIBITION was -6.73%. Regarding `CCCN1CCC(NCc2ccncc2)CC1`, the INHIBITION was -47.1%.

On to `O=C(Cc1ccco1)N1CCC2(CCOCC2COCC2CC2)CC1` (centres undefined), for which the INHIBITION is -30.9%. With `COCc1ncc(CN2CC[C@@H](NC(=O)c3cccnc3)[C@H](O)C2)cn1`, the INHIBITION is given as -35.5%. Turning to `COc1ccc([C@@H]2CN(Cc3cccnc3N)C[C@H]2N(C)C)cc1`, the INHIBITION is given as 53.9%.
